Entries with a potency or affinity are not part of this list. Active and inactive are the calls of the source.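 How the source made its calls: active means compounds whose fitted concentration for half the maximal dye retention is below 100 µM; inactive means the rest.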
molecular target: Multidrug resistance protein CDR2 (Candida albicans (strain SC5314 / ATCC MYA-2876)) (UniProt P78595); experiment: blockers of Nile Red efflux by Candida CDR2 – S. cerevisiae AD1-8u, singleplex, Cherry Pick2 set, dose response (AID 623994); settings: S. cerevisiae AD1-8u expressing CaCDR2, Nile Red efflux; series mostly up to 100 µM
Sequence (P78595 whole entry, looked up): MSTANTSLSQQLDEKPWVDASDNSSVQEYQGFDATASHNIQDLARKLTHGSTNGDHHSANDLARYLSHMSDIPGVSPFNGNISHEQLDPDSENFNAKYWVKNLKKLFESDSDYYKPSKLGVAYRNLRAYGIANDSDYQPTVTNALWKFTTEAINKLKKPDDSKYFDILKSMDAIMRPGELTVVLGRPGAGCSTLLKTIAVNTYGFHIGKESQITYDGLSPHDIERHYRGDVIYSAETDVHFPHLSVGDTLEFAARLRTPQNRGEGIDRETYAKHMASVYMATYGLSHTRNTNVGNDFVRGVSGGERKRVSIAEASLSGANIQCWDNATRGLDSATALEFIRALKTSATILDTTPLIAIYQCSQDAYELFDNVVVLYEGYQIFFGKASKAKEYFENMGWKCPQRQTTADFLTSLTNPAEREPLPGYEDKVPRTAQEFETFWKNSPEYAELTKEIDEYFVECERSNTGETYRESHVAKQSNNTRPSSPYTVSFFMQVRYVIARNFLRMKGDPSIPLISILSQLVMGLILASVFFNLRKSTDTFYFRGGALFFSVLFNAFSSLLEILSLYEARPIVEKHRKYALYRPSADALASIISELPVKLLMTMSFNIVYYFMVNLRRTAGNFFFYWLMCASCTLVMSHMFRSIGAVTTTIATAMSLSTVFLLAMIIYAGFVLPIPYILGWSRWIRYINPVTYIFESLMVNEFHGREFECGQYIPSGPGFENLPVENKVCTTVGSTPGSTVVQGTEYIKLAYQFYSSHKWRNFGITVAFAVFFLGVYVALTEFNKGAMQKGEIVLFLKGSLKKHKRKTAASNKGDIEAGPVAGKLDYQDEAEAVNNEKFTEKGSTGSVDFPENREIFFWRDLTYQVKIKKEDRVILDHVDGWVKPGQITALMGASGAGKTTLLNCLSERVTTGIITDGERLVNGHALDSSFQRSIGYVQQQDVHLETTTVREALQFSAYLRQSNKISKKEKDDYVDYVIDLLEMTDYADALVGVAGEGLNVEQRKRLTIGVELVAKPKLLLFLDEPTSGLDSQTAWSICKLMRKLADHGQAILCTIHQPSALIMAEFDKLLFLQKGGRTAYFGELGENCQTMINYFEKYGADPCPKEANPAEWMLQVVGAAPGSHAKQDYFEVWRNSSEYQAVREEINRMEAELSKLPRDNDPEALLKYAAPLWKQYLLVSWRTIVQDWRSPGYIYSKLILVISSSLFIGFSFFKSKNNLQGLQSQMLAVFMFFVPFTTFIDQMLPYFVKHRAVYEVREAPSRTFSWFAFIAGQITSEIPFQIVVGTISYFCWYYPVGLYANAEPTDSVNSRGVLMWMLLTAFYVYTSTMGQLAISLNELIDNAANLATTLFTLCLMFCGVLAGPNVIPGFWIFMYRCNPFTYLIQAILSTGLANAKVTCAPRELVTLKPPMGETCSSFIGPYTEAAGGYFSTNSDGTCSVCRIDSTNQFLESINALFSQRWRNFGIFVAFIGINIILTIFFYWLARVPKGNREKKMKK

outcome, inactive:
O=C(NC1CCCc2c1cnn2-c1ccccc1F)c1ccccn1 (centres undefined)
CCN(CC)CCC(c1ccc(N(C)C)cc1)c1c(OC)cc(OC)c2ccc(=O)oc12 (centres undefined)
Nc1ccc(C(=O)OCCc2ccccc2)cc1
O=C(C[n+]1cc(-c2ccccc2)n2c1CCC2)N1c2ccccc2Sc2ccccc21
COc1ccc(CNC(=O)C(C#N)c2nc3ccccc3nc2N2CCN(C)CC2)cc1 (centres undefined)
COc1ccc(CNC(=O)C(C#N)c2nc3ccccc3nc2N2CCCC2)cc1 (centres undefined)
O=C(NCCc1ccc(Cl)cc1)C1CCC(CNc2nc(=S)[nH]c3ccccc23)CC1 (centres undefined)
O=C(c1ccc2c(c1)OCO2)N1CCC2(CC1)Oc1ccc(F)cc1C(=O)C21CC(c2ccc(Cl)cc2)=NO1 (centres undefined)
COc1ccc2nc(NC(=O)c3cccs3)sc2c1
COc1ccc(C2CC(c3ccccc3)=NN2c2ccc(S(N)(=O)=O)cc2)cc1 (centres undefined)
COc1ccc(C2CC(c3ccccc3C(F)(F)F)=NN2c2ccc(S(N)(=O)=O)cc2)cc1 (centres undefined)
COc1ccc(S(=O)(=O)N(C)C[C@H]2Oc3c(NC(=O)NC4CCCCC4)cccc3C(=O)N([C@H](C)CO)C[C@@H]2C)cc1
COc1ccc(CN2C(=O)C(C)Nc3ncnc(N4CCN(c5ccccc5)CC4)c32)cc1 (centres undefined)
OCCN1CCN(CC/C=C2/c3ccccc3Sc3ccc(C(F)(F)F)cc32)CC1
O=C(CSc1nnc(Cc2cccs2)n1Cc1ccco1)Nc1ccc(Br)cc1
O=C(C1CCC(CNc2nc(=S)[nH]c3ccccc23)CC1)N1CCN(c2ccc(F)cc2)CC1 (centres undefined)
COc1ccc(-c2c[n+](CC(=O)N3c4ccccc4Sc4ccccc43)c3n2CCC3)cc1
CCCCNC(=O)C1CCC(CNc2nc(=S)[nH]c3ccccc23)CC1 (centres undefined)
COc1ccc(C(=O)OCCc2ccc(O)cc2)cc1
NS(=O)(=O)c1ccc(N2N=C(c3ccc(Br)cc3)CC2c2ccc(F)cc2)cc1 (centres undefined)
COc1cc(OC)c2ccc(=O)oc2c1C(CCN1CCCC(C)C1)c1ccc(N(C)C)cc1 (centres undefined)
O=C(/C=C/c1cccs1)N1CCC2(CC1)Oc1ccc(F)cc1C(=O)C21CC(c2ccccc2)=NO1 (centres undefined)
C[C@H](CO)N1C[C@H](C)[C@@H](CN(C)S(=O)(=O)c2ccccc2)Oc2c(NC(=O)Nc3ccccc3)cccc2C1=O
O=C(Nc1ccccc1)C1=C[C@@H](c2ccc(Br)cc2)C[C@@H](OCCCCO)O1
COc1ncccc1C(=O)NC1CCCc2c1cnn2-c1cc(C)cc(C)c1 (centres undefined)
COc1cc(OC)c2ccc(=O)oc2c1C(CCN1CCCCC1)c1ccc(N(C)C)cc1 (centres undefined)
Cc1ccc(C)c(N2CCN(C(=O)C3CCCN(c4ncnc5c4nc4n5CCCCC4)C3)CC2)c1 (centres undefined)
CCCCCc1cc(=O)oc2c(C(CCN3CCCC(C)C3)c3ccc(N(C)C)cc3)c(OC)cc(OC)c12 (centres undefined)
Cc1noc(C)c1C(=O)N1CCC2(CC1)Oc1ccc(F)cc1C(=O)C21CC(c2ccc(Cl)cc2)=NO1 (centres undefined)

Source: PubChem BioAssay AID623994 (NMMLSC, 2012)
